# Source: PubChem BioAssay AID488975 (Johns Hopkins Ion Channel Center, 2010)
# Among all 310,000 compounds or so, about 2,600 (0.84%) were called active.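 How the source made its calls: active means B-score over 3 SD under the library average, and starting fluorescence ratio not unusually high; inactive means the rest.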 What follows is part of a selection rich in actives, with near analogues and random picks from the rest.
# Target: High affinity choline transporter 1 (Homo sapiens) (UniProt Q9GZV3)
# Assay: inhibitors of human choline transporter CHT (AID 488975);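 on B-score: choline stimulus applied at its EC90 after an EC20 pre-addition; B-score computed on integrated fluorescence ratio after choline addition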
# Settings: CHT-expressing cells, membrane potential dye, choline response, at 10 µM; active compounds read low
# Chain of High affinity choline transporter 1 (Homo sapiens) (Q9GZV3 whole entry, looked up): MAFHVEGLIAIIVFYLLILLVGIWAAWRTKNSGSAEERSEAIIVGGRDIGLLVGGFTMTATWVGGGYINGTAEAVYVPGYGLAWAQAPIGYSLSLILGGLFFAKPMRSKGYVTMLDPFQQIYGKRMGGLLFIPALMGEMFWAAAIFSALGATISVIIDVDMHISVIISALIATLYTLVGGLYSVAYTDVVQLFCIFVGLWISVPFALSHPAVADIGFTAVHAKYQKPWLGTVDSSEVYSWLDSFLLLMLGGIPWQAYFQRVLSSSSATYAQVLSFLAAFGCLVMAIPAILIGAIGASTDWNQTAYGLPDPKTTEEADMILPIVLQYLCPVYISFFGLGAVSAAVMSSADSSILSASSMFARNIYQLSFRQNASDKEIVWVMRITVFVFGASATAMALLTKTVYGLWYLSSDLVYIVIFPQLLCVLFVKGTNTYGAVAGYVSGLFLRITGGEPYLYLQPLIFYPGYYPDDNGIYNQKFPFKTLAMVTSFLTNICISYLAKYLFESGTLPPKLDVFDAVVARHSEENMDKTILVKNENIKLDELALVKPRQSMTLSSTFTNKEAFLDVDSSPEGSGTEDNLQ
row,Structure (SMILES),B-score
1,COc1ccc(N2C(=O)/C(=C/c3ccco3)C(=O)NC2=S)cc1,inactive
2,O=C(N/N=C/c1c(O)n(C2CC2)c(=S)[nH]c1=O)c1ccccc1,inactive
3,O=C(NCC(c1cccnc1)N1CCN(c2ccccc2)CC1)Oc1ccccc1 (stereo not given),inactive
4,C[N+]1(C)CCOC(O)(c2ccc(-c3ccc(C4(O)C[N+](C)(C)CCO4)cc3)cc2)C1 (stereo not given),-5.22 (active)
5,C=CCN1C(=O)NC(=O)/C(=C/c2ccc(OCC(=O)Nc3ccc(C)cc3)cc2)C1=O,inactive
6,COC(=O)C1=C(c2cc3ccccc3s2)C[C@@H]2CC[C@H]1N2C(=O)NCc1cccc2ccccc12,inactive
7,COC(=O)C1=C(c2cc3ccccc3s2)C[C@@H]2CC[C@H]1N2C(=O)NC(C)C,inactive
8,CC[C@H]1CC2CN3CCc4c([nH]c5ccccc45)C(C(=O)OC)(C2)C13 (stereo not given in full),inactive
9,COc1ccc2c(c1)[C@]13CCCCC1C(C2)N(C)CC3 (stereo not given in full),inactive
10,Cc1nc2ccccn2c1P(=S)(N1CCCCC1)N1CCCCC1,-6.55 (active)
11,COC(=O)C1=C(c2ccccc2)C[C@@H]2CC[C@H]1N2C(=O)NCc1ccco1,inactive
12,C/C(=N/O)c1ccc2ccc3ccccc3c2c1,inactive
13,COc1ccc(CNCCc2c[nH]c3ccccc23)cc1OC,inactive
14,COC(=O)C(c1ccccc1)N1CCCCCC1 (stereo not given),inactive
15,COc1ccccc1N1CCN(C(CNC(=O)Oc2ccccc2)c2cccnc2)CC1 (stereo not given),-6.58 (active)
